Measured values published in PubChem BioAssay.
Unmarked numbers belong to inactive results. Some of the results follow. Calls of active or inactive are those of the source.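 How the source made its calls, unless noted: active means mean inhibition above a cutoff equal to the average over all tested compounds plus one standard deviation (cut at about 70% in these data); inactive means the rest.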

Tests used:
[1] = target: Photoreceptor-specific nuclear receptor (Homo sapiens) (UniProt Q9Y5X4); assay: corepressor-releasing ligands of human NR2E3 – biochemical, TR-FRET, confirmation (AID 2379; in the data active means activation above about 20%); conditions: cell-free NR2E3 corepressor release, 5 h, at 3.98 µM, stronger effect = higher value
Chain of Photoreceptor-specific nuclear receptor (Homo sapiens) (Q9Y5X4 whole entry, looked up, the tested form may be a part): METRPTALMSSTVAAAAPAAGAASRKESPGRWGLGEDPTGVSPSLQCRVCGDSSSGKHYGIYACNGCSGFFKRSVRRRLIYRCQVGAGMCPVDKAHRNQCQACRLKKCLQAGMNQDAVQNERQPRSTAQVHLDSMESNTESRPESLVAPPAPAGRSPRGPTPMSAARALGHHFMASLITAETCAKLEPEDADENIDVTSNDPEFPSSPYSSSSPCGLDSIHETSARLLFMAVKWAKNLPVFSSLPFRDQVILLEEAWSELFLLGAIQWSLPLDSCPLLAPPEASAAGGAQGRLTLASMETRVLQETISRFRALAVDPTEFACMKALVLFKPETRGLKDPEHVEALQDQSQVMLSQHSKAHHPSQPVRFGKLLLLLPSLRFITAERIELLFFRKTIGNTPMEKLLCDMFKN

[2] = target: Peroxisome proliferator-activated receptor gamma (Homo sapiens) + Nuclear receptor corepressor 2 (Homo sapiens) (UniProt P37231+Q9Y618); assay: agonists of PPARg-NCOR2 corepressor interaction, counter-screen for NR2E3 agonist project, biochemical, TR-FRET (AID 504787; in the data active means inhibition above about 20%;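 further: 0% = DMSO vehicle and 100% = wells without protein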); conditions: TR-FRET PPARg-NCOR2 coregulator interaction, at 3.98 µM, stronger effect = higher value
[3] = target: Nuclear receptor coactivator 1 (Homo sapiens) (UniProt Q15788); assay: NCOA1 GAL4-fusion reporter inhibition – cell-based, luminescence, quadruplicate, confirmation (AID 588820;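 active means mean inhibition above 46.68%, the untreated control wells mean plus 3 SD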;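 further: 0% = DMSO wells and 100% = gossypol 36 µM treated wells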); conditions: HEK293 GAL4-SRC1 luciferase reporter, at 3.6 µM, stronger effect = higher value
Chain of Nuclear receptor coactivator 1 (Homo sapiens) (Q15788 whole entry, looked up, the tested form may be a part): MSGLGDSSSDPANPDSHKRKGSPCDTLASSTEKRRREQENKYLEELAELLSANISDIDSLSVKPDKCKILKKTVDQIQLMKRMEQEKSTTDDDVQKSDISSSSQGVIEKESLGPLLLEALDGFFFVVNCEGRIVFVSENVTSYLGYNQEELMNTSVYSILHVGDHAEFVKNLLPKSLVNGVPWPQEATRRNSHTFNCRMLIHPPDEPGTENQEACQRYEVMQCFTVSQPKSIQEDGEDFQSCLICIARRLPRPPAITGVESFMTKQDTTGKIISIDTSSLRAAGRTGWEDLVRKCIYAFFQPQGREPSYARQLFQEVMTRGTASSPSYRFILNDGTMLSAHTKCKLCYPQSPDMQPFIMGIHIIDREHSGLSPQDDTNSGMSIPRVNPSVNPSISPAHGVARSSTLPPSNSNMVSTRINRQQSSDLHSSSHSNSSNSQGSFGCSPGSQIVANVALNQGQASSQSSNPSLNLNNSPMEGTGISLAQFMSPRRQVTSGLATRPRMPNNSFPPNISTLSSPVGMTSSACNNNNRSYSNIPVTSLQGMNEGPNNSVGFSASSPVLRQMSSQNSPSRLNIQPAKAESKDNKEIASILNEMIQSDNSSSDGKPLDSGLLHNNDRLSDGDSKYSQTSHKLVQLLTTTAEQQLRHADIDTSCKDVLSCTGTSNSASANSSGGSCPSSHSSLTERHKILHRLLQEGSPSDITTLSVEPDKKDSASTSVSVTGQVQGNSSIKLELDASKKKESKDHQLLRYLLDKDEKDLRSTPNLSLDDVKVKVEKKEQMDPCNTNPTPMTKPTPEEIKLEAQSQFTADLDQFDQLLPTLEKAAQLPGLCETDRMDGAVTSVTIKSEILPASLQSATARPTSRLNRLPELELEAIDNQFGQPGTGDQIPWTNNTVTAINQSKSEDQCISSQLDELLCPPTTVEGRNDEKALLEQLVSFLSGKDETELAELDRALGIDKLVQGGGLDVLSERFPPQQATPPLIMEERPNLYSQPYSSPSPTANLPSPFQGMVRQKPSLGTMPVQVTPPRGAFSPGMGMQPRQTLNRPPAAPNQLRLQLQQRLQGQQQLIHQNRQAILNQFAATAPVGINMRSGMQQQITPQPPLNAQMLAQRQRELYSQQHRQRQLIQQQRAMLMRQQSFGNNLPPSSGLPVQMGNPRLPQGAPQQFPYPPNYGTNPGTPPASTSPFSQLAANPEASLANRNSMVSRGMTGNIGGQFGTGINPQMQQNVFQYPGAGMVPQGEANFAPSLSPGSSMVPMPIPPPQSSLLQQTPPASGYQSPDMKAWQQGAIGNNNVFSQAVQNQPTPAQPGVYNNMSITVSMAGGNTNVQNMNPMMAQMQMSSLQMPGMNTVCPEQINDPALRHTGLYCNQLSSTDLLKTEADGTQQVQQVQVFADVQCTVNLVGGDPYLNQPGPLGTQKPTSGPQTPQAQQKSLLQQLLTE

[4] = repression of VP16-driven luciferase reporter – cell-based, luminescence, high throughput, counter-screen for SRC1 inhibitor project (AID 588824; in the data active means inhibition above about 25%); conditions: cell-based VP16 transactivation luciferase luminescence; at 3.6 µM; stronger effect = higher value
[5] = target: Photoreceptor-specific nuclear receptor (Homo sapiens) (UniProt Q9Y5X4); assay: retest of NR2E3-NCOR disrupting agonists – cell-based, luminescence, CHO-S two-hybrid, confirmation (AID 624378;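 active means average inhibition above a cutoff equal to the mean inhibition of all tested compounds plus one SD, cut at about 70% in these data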;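 further: 0% = DMSO in NR2E3 cells and 100% = DMSO in cells lacking NR2E3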); conditions: CHO-S mammalian two-hybrid NR2E3-NCOR, luciferase luminescence; at 3.98 µM; stronger effect = higher value
[6] = nonselective effects on VP16 transactivation – cell-based, luminescence, CHO-S, high throughput, counter-screen for NR2E3 agonist project, confirmation (AID 624379); conditions: CHO-S GAL4-VP16 luciferase reporter, at 3.98 µM, stronger effect = higher value;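 further: 0% = DMSO with VP16-transfected cells and 100% = DMSO with cells lacking VP16; higher means less reporter light so more repression of VP16 activity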
[7] = reduced OD of V66 E. coli with T4 gene 2 phage – absorbance, RecBCD inhibitor project, confirmation (AID 651982;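 active means mean inhibition over triplicates exceeding the hit threshold derived in the original primary screen, cut at about 11% in these data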); conditions: E. coli V66 + T4 2- phage, growth OD; at 11.9 µM; stronger effect = higher value
[8] = bacterial growth inhibition – absorbance, high throughput, counter-screen for RecBCD inhibitor project (AID 651983; in the data active means inhibition above about 20%;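 further: E. coli strain V66 grown with compound alone and no phage infection; 0% = bacteria with DMSO vehicle only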); conditions: E. coli viability, absorbance (OD) growth; at 11.9 µM; stronger effect = higher value
[9] = reduced optical density, T4-challenged addAB+ bacteria – absorbance, E. coli V3065, T4 phage, counter-screen for RecBCD inhibitor project, confirmation (AID 651984;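 active means mean inhibition above the solvent-only control wells' mean plus 3 SD, cut at about 22% in these data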;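 further: higher means less bacterial growth from phage killing when AddAB is blocked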); conditions: E. coli expressing H. pylori AddAB + T4 phage, OD growth; at 11.9 µM; stronger effect = higher value; gene 2 mutant T4, recBCD-deleted host
[10] = system: transactivating tegument protein VP16 (Human herpesvirus 1); assay: compounds suppressing VP16-driven luciferase signal – cell-based, luminescence, single concentration, counter-screen for SRC2 inhibitor project (AID 652007; in the data active means inhibition above about 36%); conditions: cell-based VP16 transactivation luciferase reporter, at 8.9 µM, stronger effect = higher value
[11] = target: Nuclear receptor coactivator 2 (Homo sapiens) (UniProt Q15596); assay: inhibition of GAL4-SRC2 driven luciferase expression – cell-based, luminescence, HEK293, triplicate, confirmation (AID 652008;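 active means mean inhibition above 46.5%, the solvent-only control mean plus 3 SD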;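 further: 0% = DMSO-treated cells and 100% = Gossypol at 36 µM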); conditions: HEK293 GAL4-SRC2 luciferase reporter, at 8.9 µM, stronger effect = higher value
Chain of Nuclear receptor coactivator 2 (Homo sapiens) (Q15596 whole entry, looked up, the tested form may be a part): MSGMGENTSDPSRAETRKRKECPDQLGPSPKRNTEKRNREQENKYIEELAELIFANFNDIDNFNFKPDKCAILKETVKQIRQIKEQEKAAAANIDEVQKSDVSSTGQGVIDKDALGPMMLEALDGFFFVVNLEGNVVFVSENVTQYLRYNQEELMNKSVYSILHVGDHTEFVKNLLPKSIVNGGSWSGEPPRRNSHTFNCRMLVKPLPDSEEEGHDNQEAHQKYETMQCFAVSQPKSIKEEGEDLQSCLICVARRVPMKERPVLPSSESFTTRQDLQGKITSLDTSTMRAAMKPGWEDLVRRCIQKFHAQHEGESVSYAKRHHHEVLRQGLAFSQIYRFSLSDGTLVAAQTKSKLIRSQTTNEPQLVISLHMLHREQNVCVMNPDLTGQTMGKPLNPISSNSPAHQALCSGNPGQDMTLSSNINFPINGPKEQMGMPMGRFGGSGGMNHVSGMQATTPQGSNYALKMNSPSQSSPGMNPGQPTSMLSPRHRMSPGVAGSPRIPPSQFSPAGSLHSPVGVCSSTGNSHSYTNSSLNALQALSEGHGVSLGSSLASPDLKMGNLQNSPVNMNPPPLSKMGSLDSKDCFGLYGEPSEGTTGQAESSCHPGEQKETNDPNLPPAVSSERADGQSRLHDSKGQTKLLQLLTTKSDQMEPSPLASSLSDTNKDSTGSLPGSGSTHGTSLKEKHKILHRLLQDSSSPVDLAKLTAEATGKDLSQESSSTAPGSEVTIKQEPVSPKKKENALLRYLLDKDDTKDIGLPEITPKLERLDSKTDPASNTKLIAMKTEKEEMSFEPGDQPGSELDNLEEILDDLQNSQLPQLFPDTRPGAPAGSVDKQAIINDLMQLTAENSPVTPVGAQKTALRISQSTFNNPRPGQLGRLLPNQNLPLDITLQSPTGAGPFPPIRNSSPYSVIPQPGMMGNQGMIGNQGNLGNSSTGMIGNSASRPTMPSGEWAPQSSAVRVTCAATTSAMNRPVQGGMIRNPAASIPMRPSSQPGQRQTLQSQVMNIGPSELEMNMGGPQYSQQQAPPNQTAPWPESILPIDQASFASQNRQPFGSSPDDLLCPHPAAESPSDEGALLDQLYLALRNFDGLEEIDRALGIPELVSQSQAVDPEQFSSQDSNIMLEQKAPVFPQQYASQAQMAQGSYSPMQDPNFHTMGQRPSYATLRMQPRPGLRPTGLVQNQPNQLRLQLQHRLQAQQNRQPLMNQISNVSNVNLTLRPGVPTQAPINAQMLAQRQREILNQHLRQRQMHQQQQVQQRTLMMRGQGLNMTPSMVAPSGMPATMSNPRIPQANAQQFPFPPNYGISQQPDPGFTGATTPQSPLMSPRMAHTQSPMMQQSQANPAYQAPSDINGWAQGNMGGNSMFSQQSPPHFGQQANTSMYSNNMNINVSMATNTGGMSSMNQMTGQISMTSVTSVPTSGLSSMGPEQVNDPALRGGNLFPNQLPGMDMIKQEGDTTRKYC

[12] = target: (Lyso)-N-acylphosphatidylethanolamine lipase (Mus musculus) (UniProt Q8VD66); assay: mouse ABHD4 hydrolase blockers, triplicate – biochemical, fluorescence polarization, confirmation (AID 720658;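 active means mean inhibition across replicates above the hit cutoff set in the primary screen, cut at about 30% in these data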;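 further: 0% = wild-type ABHD4 with DMSO and 100% = catalytically dead S159A mutant with DMSO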); conditions: purified mABHD4, FP-Rh probe fluorescence polarization; at 8.92 µM; stronger effect = higher value
Chain of (Lyso)-N-acylphosphatidylethanolamine lipase (Mus musculus) (Q8VD66 whole entry, looked up): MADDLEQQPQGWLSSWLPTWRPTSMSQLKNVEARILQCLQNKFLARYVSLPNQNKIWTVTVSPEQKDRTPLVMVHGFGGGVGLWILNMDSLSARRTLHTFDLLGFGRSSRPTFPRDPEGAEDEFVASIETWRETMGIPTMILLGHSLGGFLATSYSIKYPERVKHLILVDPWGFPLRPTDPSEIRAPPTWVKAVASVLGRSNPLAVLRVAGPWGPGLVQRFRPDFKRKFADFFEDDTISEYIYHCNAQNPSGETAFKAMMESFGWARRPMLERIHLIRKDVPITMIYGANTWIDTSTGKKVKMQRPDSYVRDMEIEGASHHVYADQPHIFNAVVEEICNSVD

[13] = target: Platelet-activating factor acetylhydrolase IB subunit alpha1 (Homo sapiens) (UniProt Q15102); assay: inhibition of PAF acetylhydrolase 1B subunit 3 – biochemical, fluorescence polarization, human, confirmation (AID 493032;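 active means average inhibition over triplicate runs above the hit cutoff set in the earlier primary screen, cut at about 25% in these data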;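 further: 0% = enzyme with DMSO and 100% = wells lacking PAFAH1B3 protein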); conditions: recombinant PAFAH1B3, FP-Rh activity-based probe, at 3.39 µM, stronger effect = higher value
Chain of Platelet-activating factor acetylhydrolase IB subunit alpha1 (Homo sapiens) (Q15102 whole entry, looked up, the tested form may be a part): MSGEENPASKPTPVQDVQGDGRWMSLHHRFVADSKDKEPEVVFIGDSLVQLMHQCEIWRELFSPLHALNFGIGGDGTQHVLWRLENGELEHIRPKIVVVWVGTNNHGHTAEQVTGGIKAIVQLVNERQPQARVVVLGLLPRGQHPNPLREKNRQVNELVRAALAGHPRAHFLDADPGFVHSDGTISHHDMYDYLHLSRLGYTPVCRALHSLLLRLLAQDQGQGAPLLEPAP

[14] = target: Nuclear receptor coactivator 3 (Homo sapiens) (UniProt Q9Y6Q9); assay: NCOA3 GAL4-fusion reporter inhibition – cell-based, luminescence, quadruplicate, confirmation (AID 588792;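 active means mean inhibition over 43.08%, the solvent-only control mean plus 3 SD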;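 further: 0% = DMSO treated cells and 100% = gossypol at 36 µM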); conditions: HEK293 GAL4-SRC3 luciferase reporter, at 3.6 µM, stronger effect = higher value
[15] = system: transactivating tegument protein VP16 (Human herpesvirus 1), Gal4-VP16 luciferase reporter; assay: repression of VP16-driven luciferase reporter – cell-based, luminescence, high throughput, counter-screen for SRC3 inhibitor project (AID 588794; in the data active means inhibition above about 30%); conditions: mammalian cells, at 3.6 µM, stronger effect = higher value
[16] = VP16-driven transactivation reporter suppression – cell-based, luminescence, HEK293, counter-screen for COUP-TFII antagonist project (AID 687007; in the data active means inhibition above about 13%); conditions: HEK293 Gal4-VP16 luciferase reporter, at 8.5 µM, stronger effect = higher value
[17] = target: COUP transcription factor 2 (Homo sapiens) (UniProt P24468); assay: retest of COUP-TFII reporter suppressors – cell-based, luciferase reporter, HEK293, triplicate, confirmation (AID 687008;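 active means mean inhibition over three repeats above a set limit taken from the earlier primary screen, cut at about 38% in these data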;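 further: 100% = cells given the luciferase reporter alone without the COUP-TF2 vector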); conditions: HEK293 NGFI-A luciferase reporter, luminescence; at 8.5 µM; stronger effect = higher value
Chain of COUP transcription factor 2 (Homo sapiens) (P24468 whole entry, looked up): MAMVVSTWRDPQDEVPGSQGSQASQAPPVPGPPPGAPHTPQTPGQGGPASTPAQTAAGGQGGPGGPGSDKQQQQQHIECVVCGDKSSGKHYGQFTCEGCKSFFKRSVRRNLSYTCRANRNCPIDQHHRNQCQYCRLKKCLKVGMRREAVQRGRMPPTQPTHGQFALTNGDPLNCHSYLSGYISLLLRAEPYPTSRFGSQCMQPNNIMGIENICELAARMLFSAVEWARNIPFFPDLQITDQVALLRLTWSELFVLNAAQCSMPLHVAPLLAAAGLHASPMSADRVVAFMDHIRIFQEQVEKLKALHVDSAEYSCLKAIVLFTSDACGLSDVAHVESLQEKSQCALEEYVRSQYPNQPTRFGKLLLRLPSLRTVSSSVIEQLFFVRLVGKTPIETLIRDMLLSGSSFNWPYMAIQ

SMILES: O=C1C(=O)N(CCN2CCOCC2)C(c2cccc(Cl)c2)/C1=C(/O)c1ccc2c(c1)OCO2 (stereo unspecified)
- activation (reported as inhibition) [1]: 32.8% (active)
- inhibition [2]: 31.2% (active)

SMILES: Cc1cc(S(=O)(=O)c2cc3ccc(O)c(C)c3oc2=O)ccc1F
- inhibition [3]: -24%
- inhibition [4]: -0.08%

SMILES: COc1ccc(NS(=O)(=O)c2ccc(Oc3c(C#N)cccc3C#N)cc2)cc1
- inhibition [5]: 94.9% (active)
- inhibition [6]: 88% (active)

SMILES: CN(C)S(=O)(=O)c1ccc(Oc2ccc(S(=O)(=O)N(C)C)cc2)cc1
- inhibition [5]: 71.8% (active)
- inhibition [6]: 31.9%

SMILES: CCOc1ccc(Cn2nnc(C(=O)Nc3ccc(OC)cc3OC)c2N)cc1
- inhibition [7]: -0.29%
- inhibition [8]: -0.35%
- inhibition [9]: -1.47%

SMILES: CCc1ccc(-c2nn(-c3ccccc3)cc2CSC(=N)N)cc1
- inhibition [10]: -13.8%
- inhibition [11]: -7.64%
- inhibition [12]: 43.6% (active)

SMILES: O=C(/C=C(O)/C=C/c1ccc(O)cc1)/C=C/c1ccc(O)cc1
- inhibition [13]: 31.6% (active)

SMILES: COc1ccc(C(=O)Nc2nc(-c3ccc(S(=O)(=O)N4CCOCC4)cc3)cs2)cc1
- inhibition [14]: -12.4%
- inhibition [15]: -5.9%
- inhibition [10]: 16.2%
- inhibition [11]: 21.5%
- inhibition [16]: -11.1%
- inhibition [17]: 40.2% (active)

SMILES: Fc1ccc2[nH]c3c(N4CCSCC4)ncnc3c2c1
- inhibition [5]: 84.4% (active)
- inhibition [6]: 63.2%
- inhibition [16]: 4.31%
- inhibition [17]: 48% (active)

SMILES: N#C/C(=C\c1ccc(O)c(O)c1)C(=O)NCc1ccccc1
- inhibition [12]: 30.8% (active)
